According to PubChem BioAssay:
Activity calls are given as the source filed them.

Assays:
Albumin (Bos taurus) = Albumin (Bos taurus) (UniProt P02769); experiment: bovine serum albumin binders on microarray, profiling panel, artefact control for SMM control protein annotation, biochemical, small-molecule microarray, Alexa647 label, 635/667 nm fluorescence (AID 1118); conditions: BSA-A647 binding, fluorescence 635 nm, higher = more signal;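 note: score merges 667 nm emission intensity and signal-to-noise per printed compound spot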
Chain of Albumin (Bos taurus) (P02769 whole entry, looked up): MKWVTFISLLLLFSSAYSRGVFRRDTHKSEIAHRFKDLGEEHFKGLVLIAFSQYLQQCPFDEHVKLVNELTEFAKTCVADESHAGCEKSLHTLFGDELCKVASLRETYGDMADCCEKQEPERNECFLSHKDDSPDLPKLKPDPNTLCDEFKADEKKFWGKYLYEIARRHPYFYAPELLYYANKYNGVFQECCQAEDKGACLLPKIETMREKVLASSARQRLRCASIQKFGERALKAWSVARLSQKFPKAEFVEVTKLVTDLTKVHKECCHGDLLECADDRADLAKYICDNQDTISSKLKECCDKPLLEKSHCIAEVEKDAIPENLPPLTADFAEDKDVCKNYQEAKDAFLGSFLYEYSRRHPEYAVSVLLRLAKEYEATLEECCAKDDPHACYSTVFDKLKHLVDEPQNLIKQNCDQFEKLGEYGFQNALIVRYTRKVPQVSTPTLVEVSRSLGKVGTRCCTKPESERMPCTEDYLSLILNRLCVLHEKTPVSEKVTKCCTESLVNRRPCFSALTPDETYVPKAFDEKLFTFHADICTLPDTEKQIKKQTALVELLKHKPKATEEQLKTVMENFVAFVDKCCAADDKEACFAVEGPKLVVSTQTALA

[1] = small-molecule microarray binders of probe aXIP, primary screen, biochemical, NeuroSMM set, 635/667 nm fluorescence (AID 1119); conditions: higher = more signal, called active from +8 up or from −8 down;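 note: probe is the protein aXip251-270 applied at 1 µg/mL to compound-printed slides; binding of probe to printed compounds measured as 667 nm fluorescence plus signal to noise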
[2] = small-molecule binders of probe aNOTCH3, primary screen, biochemical, small-molecule microarray, 635/667 nm fluorescence (AID 1120); conditions: higher = more signal;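 note: probe is a biotin-tagged antibody raised against NOTCH3 rather than NOTCH3 protein; score merges spot fluorescence near 667 nm with spot signal to noise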
[3] = small-molecule binders of probe aNOTCH2, primary screen, biochemical, small-molecule microarray, 635/667 nm fluorescence (AID 1121); conditions: higher = more signal;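 note: score merges feature fluorescence read at 667 nm with its signal to noise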
[4] = target: Carbonic anhydrase 2 (Homo sapiens) (UniProt P00918); experiment: CAII small-molecule binders, profiling panel, biochemical, small-molecule microarray, Alexa647-labelled CAII (AID 1122); conditions: CAII-A647 binding fluorescence, higher = more signal
[5] = COS7 lysate on small-molecule microarray, probe aHis, 635 nm (AID 1123); conditions: COS7 cell lysate, fluorescence, higher = more signal;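 note: z-score combines 667nm fluorescence intensity with signal-to-noise per printed compound spot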
[6] = compound binding in COS7 lysate, probe aLAP1, primary screen, cell lysate, small-molecule microarray (AID 1124); conditions: probe aLAP1, fluorescence, higher = more signal;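 note: lysate comes from COS7 cells expressing LAP1 and is applied at 0.3 µg/mL; score merges spot fluorescence near 667 nm with signal-to-noise over triplicate slides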
Sam68 (KHDRBS1) = experiment: Sam68 small-molecule binders, primary screen, biochemical, small-molecule microarray, 635 nm fluorescence (AID 1125); conditions: small-molecule microarray binding, higher = more signal;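 note: score merges 667 nm channel intensity with signal to noise over triplicate slides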
[7] = system: Chordin-like protein 2 (CHRDL2); experiment: CHRDL2 small-molecule binders, primary screen, biochemical, small-molecule microarray, 635 nm fluorescence (AID 1126); conditions: small-molecule microarray binding, fluorescence 635 nm; higher = more signal;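 note: printed compound slides probed with Chrdl2 protein at 4 µg/mL for 1 h at 4 C; score merges 667 nm emission intensity with signal to noise over three replicate slides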
[8] = target: Concanavalin-A (Canavalia ensiformis) (UniProt P02866); experiment: ConA small-molecule binders, primary screen, artefact control for SMM control protein annotation, biochemical, small-molecule microarray, Alexa647 label, 635 nm (AID 1127); conditions: ConA-A647 binding fluorescence, higher = more signal;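 note: z combines 667 nm emission intensity with signal-to-noise across three replicate slides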
Chain of Concanavalin-A (Canavalia ensiformis) (P02866 whole entry, looked up): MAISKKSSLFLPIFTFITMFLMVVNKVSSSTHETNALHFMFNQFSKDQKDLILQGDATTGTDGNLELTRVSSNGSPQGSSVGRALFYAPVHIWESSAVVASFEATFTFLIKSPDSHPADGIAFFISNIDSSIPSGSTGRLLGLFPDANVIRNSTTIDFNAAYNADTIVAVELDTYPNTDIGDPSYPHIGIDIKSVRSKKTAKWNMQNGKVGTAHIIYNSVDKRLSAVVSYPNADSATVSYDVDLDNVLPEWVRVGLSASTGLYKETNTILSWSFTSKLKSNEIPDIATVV

Compound | composite z-score (Albumin (Bos taurus)) | composite Z-score [1] | composite z-score [2] | composite z-score [3] | composite z-score [4] | composite z-score [5] | composite z-score [6] | composite z-score (Sam68 (KHDRBS1)) | composite z-score [7] | composite z-score [8]
COCCOC(=O)N1C(=O)[C@@]2(c3cc(C#CCNC(N)=O)ccc31)[C@H](C(=O)NC[C@H](O)c1ccccc1)[C@H]1C(=O)O[C@H](c3ccccc3)[C@H](c3ccccc3)N1[C@@H]2c1ccccc1OCCO | 0.509 | 0.529 (inactive) | 0.411 | 0.0156 | 0.296 | 1.28 | 0.854 | 1.28 | 0.209 | 1.01
C#CCN(CC=C(C)C)[C@H](CO)c1ccccc1 | -0.258 | 0.289 (inactive) | 0.0081 | -0.0819 | -0.0144 | -0.41 | -0.277 | 0.584 | -0.184 | -0.711
CC(C)C(CO)N1C(=O)[C@@H]2[C@H]3C(=O)OCC=C[C@H]3OC23C=CCN(C(C)C)C(=O)[C@@H]13 (stereo not given in full) | -0.457 | 0.12 (inactive) | -0.149 | -0.14 | -0.0147 | -0.312 | -0.313 | 0.239 | 0.292 | -0.529
COc1ccc(NN2C(C(O)c3ccc([N+](=O)[O-])cc3)C=CC3C(=O)N(C4CCCCC4)C(=O)C32)cc1 (stereo not given) | 0.424 | 0.601 (inactive) | 0.178 | -0.115 | 0.561 | 1.48 | -0.0699 | 1.23 | -0.261 | 0.505
C#CCN(Cc1ccccc1Br)C(/C=C/c1ccccc1)CO (stereo not given) | -0.406 | -0.177 (inactive) | -0.212 | -0.18 | -0.22 | -0.163 | -0.146 | -0.271 | 0.188 | -1.25
CCCC=C(CCC)[C@@H](NS(=O)(=O)c1cccs1)c1ccc(C(=O)OC)cc1 | 1.06 | -0.227 (inactive) | 0.17 | 0.0592 | 0.748 | 2.94 | 0.157 | 1.32 | -1.19 | 1.17
CC1(C)[C@@H]2CC(C(O)C3C=CC4C(=O)N(c5ccccc5)C(=O)C4N3Nc3ccccc3)=C[C@H]1C2 (stereo not given in full) | 0.566 | -0.212 (inactive) | -0.0144 | 0.0127 | 0.408 | 1.61 | 0.322 | 0.031 | 0.684 | 0.566
C=CCN1C(=O)[C@@]2(O[C@@H](CCO)[C@H]([Si](C)(C)c3ccc(OC)cc3)[C@H]2C)c2cc(NC(=O)c3ccc(OC)cc3)ccc21 | 0.317 | -0.265 (inactive) | -0.0006 | -0.0836 | 0.187 | 0.244 | 0.0327 | 1.18 | 0.927 | 1.03
O=C(c1ccccc1)N1Cc2ccccc2[C@@H]2OC(c3ccc(OCCCO)cc3)=N[C@]2(Cc2ccccc2)C1=O | 0.383 | 0.07 (inactive) | 0.225 | -0.18 | 0.554 | 1.38 | 0.482 | 1.31 | 0.061 | 1.13
COCCOC(=O)N1C(=O)[C@@]2(c3cc(C#Cc4ccc(OC)cc4)ccc31)[C@H](C(=O)N1CCCCCCC1)[C@H]1C(=O)O[C@H](c3ccccc3)[C@H](c3ccccc3)N1[C@@H]2c1ccc(OCCO)cc1 | -1.25 | 3.51 (inactive) | 0.872 | 0.711 | 0.712 | 1.49 | 0.913 | 1.3 | 1.48 | 0.987
CC(C)(C)OC(=O)CC[C@@]1(C(=O)NCC(O)CO)N=C(c2ccc(OCCCO)cc2)O[C@@H]1c1ccccc1N=[N+]=[N-] (stereo not given in full) | 0.866 | 0.559 (inactive) | 0.183 | 0.0083 | 0.741 | 3.53 | 0.537 | 1.16 | -0.121 | 1.2
CN1C(=O)C2C=CC(C(O)c3ccc(-c4ccccc4)s3)N(N(c3ccccc3)c3ccccc3)C2C1=O (stereo not given) | 0.828 | 0.81 (inactive) | -0.0865 | -0.134 | 0.365 | 1.69 | -0.149 | 0.749 | 0.414 | 1.08
O=C1O[C@H](c2ccccc2)[C@H](c2ccccc2)N2[C@H]1[C@@H](C(=O)O)[C@]1(C(=O)Nc3ccc(C#CCCO)cc31)[C@H]2c1ccc(O)cc1 | 0.279 | 0.0575 (inactive) | -0.0014 | -0.0467 | 0.501 | 0.651 | 0.514 | 0.0673 | -0.823 | -0.161
O=C1OCCC/C=C\[C@H]2OC34C=CCN(Cn5nnc6ccccc65)C(=O)[C@H]3N(CCCCCCO)C(=O)[C@@H]4C12 (stereo not given in full) | -0.265 | 0.236 (inactive) | -0.262 | -0.101 | 0.652 | 2.13 | -0.368 | 0.839 | -1.25 | -0.472
CN1C(=O)C2C=CC(C(O)c3cc(C(F)(F)F)cc(C(F)(F)F)c3)N(N3CCCCC3)C2C1=O (stereo not given) | 0.712 | 2.11 (inactive) | 0.0488 | -0.0467 | 0.551 | 1.79 | -0.33 | 1.08 | -0.672 | 0.768
COCCOC(=O)N1C(=O)[C@@]2(c3cc(C#CC4(O)CCCCCC4)ccc31)[C@H](c1ccc(O)cc1)N1[C@H](c3ccccc3)[C@H](c3ccccc3)OC(=O)[C@H]1[C@@H]2C(=O)Nc1nc2ccccc2s1 | 0.873 | 0.0656 (inactive) | 0.499 | 0.203 | 0.362 | 1.85 | 0.552 | 1.32 | 0.524 | 0.785
COc1ccc([C@H]2C[C@H]3C(Br)=C[C@@H]2C(=O)[C@]32CO2)cc1 | -1.13 | -0.624 (inactive) | -0.176 | -0.075 | -0.539 | -0.442 | -0.0737 | -0.99 | 0.736 | 0.125
[N-]=[N+]=NCc1ccccc1C[C@@]1(C(=O)NCC(O)CO)N=C(c2ccc(OCCCO)cc2)O[C@@H]1c1ccccc1N=[N+]=[N-] (stereo not given in full) | 0.987 | 1.26 (inactive) | 0.318 | -0.0814 | 0.69 | 3.14 | 0.791 | 1.31 | -0.655 | 1.1
CCCCC=C[C@@H](NC(=O)Oc1cccc(C(F)(F)F)c1)c1ccccc1 | 1.02 | 0.505 (inactive) | 0.888 | 0.39 | 0.755 | 0.183 | -0.403 | 1.27 | -0.0519 | 1.13
CC(C)C[C@H]1NC(=O)[C@@]23C(=O)N[C@@H](Cc4ccccc4)C2[C@H](C)[C@@]2(C)O[C@H]2C3/C=C/C/C=C\CNC(=O)[C@H](Cc2ccccc2)NC1=O (stereo not given in full) | -0.188 | -0.311 (inactive) | -0.0377 | -0.115 | 0.254 | 0.19 | -0.108 | 0.791 | 0.696 | 0.205
COCCCNC(=O)C1N=C(c2ccc(OCCCO)cc2)N(c2ccccc2)O1 (stereo not given) | 0.107 | -0.442 (inactive) | 0.0836 | -0.112 | 0.778 | 0.388 | -0.193 | 1.3 | -0.289 | 1.04
O=C1O[C@@H](c2ccccc2)[C@@H](c2ccccc2)N2[C@@H](c3ccc(OCCO)cc3)[C@]3(C(=O)Nc4ccccc43)[C@@H](C(=O)NC[C@H](O)c3ccccc3)[C@H]12 | 0.393 | 0.312 (inactive) | 0.0519 | -0.0649 | 0.549 | 1.67 | 0.759 | 0.989 | 0.895 | 0.999
COc1ccc(CCN2C(=O)[C@@]3(c4ccc([N+](=O)[O-])cc4)CC(=O)N(C4CCCCC4)[C@@H]3c3ccc(CO)cc32)cc1 | -1.26 | 0.469 (inactive) | -0.0598 | -0.101 | 0.257 | 0.622 | 0.347 | 0.38 | 0.693 | 0.587
COc1ccc(C(=O)Nc2cccc(CN3C(=O)[C@]4(O[C@H](CCO)[C@@H]([Si](C)(C)c5ccc(OC)cc5)[C@@H]4C)c4ccccc43)c2)cc1 | 0.0296 | -0.494 (inactive) | 0.0297 | -0.112 | 0.41 | 0.787 | 0.593 | 1.21 | 0.379 | 1.13
CN1C(=O)C2C=CC(C(O)c3cccs3)N(Nc3ccccc3)C2C1=O (stereo not given) | 0.95 | -0.227 (inactive) | 0.0873 | -0.0856 | 0.831 | 1.87 | -0.0235 | 0.186 | 0.0907 | 0.442
COCCOC(=O)N1C(=O)[C@@]2(c3cc(C#CC4=CCCCC4)ccc31)[C@H](C(=O)N1CCc3cc(OC)c(OC)cc3C1)[C@H]1C(=O)O[C@H](c3ccccc3)[C@H](c3ccccc3)N1[C@@H]2c1ccc(OCCO)cc1 | 0.448 | 0.238 (inactive) | 0.0836 | -0.152 | 0.194 | 1 | 0.378 | 1.29 | 0.69 | 1.14
CC(C)c1ccc(NN2C(C(O)c3cc(C(F)(F)F)cc(C(F)(F)F)c3)C=CC3C(=O)N(c4ccccc4)C(=O)C32)cc1 (stereo not given) | 0.588 | -0.117 (inactive) | 0.0203 | 0.0506 | 0.489 | 2.43 | 0.152 | 0.924 | -0.219 | 0.568
C=CCC(OC(C)=O)[C@@H]1[C@@H](N(Cc2ccc(-c3cccc(C(F)(F)F)c3)o2)C(=O)c2ccc(-c3ccccc3)cc2)c2cc(OCCCO)ccc2N1C(=O)c1ccc(-c2ccccc2)cc1 (stereo not given in full) | 0.0046 | 0.111 (inactive) | -0.0957 | -0.126 | -0.0098 | 0.0291 | -0.128 | -0.197 | -0.0179 | -0.639
C=CC[C@]1(C(=O)NCCCOC)N=C(c2ccc(OCCCO)cc2)O[C@H]1c1ccccc1N=[N+]=[N-] | 0.958 | 0.484 (inactive) | 0.205 | 0.0494 | 0.726 | 3.06 | 0.397 | 1.31 | -0.0877 | 0.982
